In the supplement of paper PMC5662767:
Structures can show the parent of a compound that is named as a salt.

System: Drosophila S2 cl14 SmoIP sensor cells
Experiment: normalized SmoIP GFP fluorescence (untreated unstimulated = 0%, untreated Hh-stimulated = 100%); higher = more Smo activation sensor fluorescence
Conditions: stimulation: mock conditioned medium (-Hh); compound concentration: 2 uM; 24 h
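Note: flow cytometry read-out as median GFP intensity of gated cells, compounds added 30 min before Hh-conditioned or mock medium, mock-treated cells serving as unstimulated baseline.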

Row | Structure (SMILES) | normalized SmoIP GFP fluorescence [%]
1 | CNCCC(Oc1ccc(C(F)(F)F)cc1)c1ccccc1 (stereo unspecified) [Fluoxetine-hydrochloride] | 1.89
2 | O=C1C[C@@H](c2ccc(O)cc2)Oc2cc(O)cc(O)c21 [Naringenin] | -6.61
3 | CNC(=O)c1cc(Oc2ccc(NC(=O)Nc3ccc(Cl)c(C(F)(F)F)c3)cc2)ccn1 [Sorafenib-Tosylate] | 47.1
4 | O=C(NOCC(O)CO)c1cc(Br)c(F)c(F)c1Nc1ccc(I)cc1F (stereo unspecified) | 16.8
5 | O=C(c1cncc(Br)c1)N1CCC(N2CCCC2)CC1 | 1.35
6 | C[C@@H]1CN(CC(=O)Nc2ccc3c(c2)Cc2cccc(-c4cc(=O)cc(N5CCOCC5)o4)c2S3)C[C@H](C)O1 | 5.98
7 | CCOC(=O)C1=C(C)NC(C)=C(C(=O)OC)C1c1cccc([N+](=O)[O-])c1 (stereo unspecified) [Nitrendipine] | -12
8 | Cc1cc(-c2ncc(CC(=O)Nc3ccc(-c4cnccn4)cn3)cc2C)ccn1 | -1.23
9 | NC12CC3CC(CC(C3)C1)C2 [Amantadine-hydrochloride(Symmetrel)] | -4.08
10 | O=C(Nc1ccccc1)N1CCN(c2nc(-c3ccccc3)ns2)CC1 | -0.889
11 | CC(C)(O)[C@H]1CC[C@@](C)([C@H]2[C@@H](O)C[C@@]3(C)[C@@H]4C[C@H](O[C@@H]5O[C@H](CO)[C@@H](O)[C@H](O)[C@H]5O)[C@H]5C(C)(C)[C@@H](O[C@@H]6OC[C@@H](O)[C@H](O)[C@H]6O)CC[C@@]56C[C@@]46CC[C@]23C)O1 [astragaloside-a] | -16.8
12 | CN(C)CCOc1ccc(-c2nc(-c3ccncc3)c(-c3ccc4c(c3)CC/C4=N\O)[nH]2)cc1 | 4.48
13 | CC(C)(C)NC(=O)[C@H]1CC[C@H]2[C@@H]3CC[C@H]4NC(=O)C=C[C@]4(C)[C@H]3CC[C@]12C [Finasteride] | -9.32
14 | C#C[C@]1(OC(C)=O)CC[C@H]2[C@@H]3CCC4=C[C@@H](OC(C)=O)CC[C@@H]4[C@H]3CC[C@@]21C [ethynodiol-diacetate] | -1.63
15 | CCCSc1nc(N[C@@H]2C[C@H]2c2ccc(F)c(F)c2)c2nnn([C@@H]3C[C@H](OCCO)[C@@H](O)[C@H]3O)c2n1 [ticagrelor] | -3.39
16 | CNC(=O)c1ccc(-c2cnc3ncc(Cc4ccc5ncccc5c4)n3n2)cc1F | -1.34
17 | O=C(C[S+]([O-])Cc1ccco1)NC/C=C\COc1cc(CN2CCCCC2)ccn1 (stereo unspecified) [lafutidine] | -9.85
18 | CN(C)CC/C=C1/c2ccccc2Sc2ccc(Cl)cc21 [Chlorprothixene] | -0.378
19 | COc1ccc(-c2cc3c(C)nc(N)nc3n([C@H]3CC[C@H](OCCO)CC3)c2=O)cn1 | -29.5
20 | O=c1cc(N2CCOCC2)oc2c(-c3ccccc3)cccc12 | -5.76
21 | Cc1nc(Nc2ncc(C(=O)Nc3c(C)cccc3Cl)s2)cc(N2CCN(CCO)CC2)n1 [Dasatinib] | -3.93
22 | Cc1cnc(-c2cnc(NCCNc3ccc(C#N)cn3)nc2-c2ccc(Cl)cc2Cl)[nH]1 | -0.151
23 | NC(N)=N/N=C/c1c(Cl)cccc1Cl [guanabenz-wy-8678-acetate] | -4.7
24 | COc1c(C)cnc(Cn2cnc3c(Cl)nc(N)nc32)c1C | 34.5
25 | OCc1ccc(-c2ccc(-c3ccc(CO)s3)o2)s1 | -2.08
26 | NS(=O)(=O)C#Cc1ccccc1 [pifithrin-u] | -0.0369
